The text below walks through data of PubChem BioAssay AID602393 (Broad Institute, 2012).

Among all 350,000 compounds or so, about 7,000 (2%) were called active. The sample as a whole holds a higher share of actives than the screen did. A number with no mark means an inactive call. Rule as the data show it: active = activation above about 40%; inconclusive = no clear call, values can overlap the other calls; inactive = below that.

The test is described as follows: raisers of Bmi1 knock-in reporter signal – mouse ES cells, Bmi1 luciferase knock-in, single point, esBAF inhibitor project, primary screen (AID 602393).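 Also: 0% = median of the plate's neutral control wells and 100% = double that signal; a rise in the Bmi1 reporter signal indicates esBAF inhibition.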 Conditions: 24 h, at 12.5 µM, active compounds read high, 100% = twice the neutral-well signal.
As to `O=S(=O)(c1ccc(Cl)cc1)c1nc(-c2ccco2)oc1N1CCCCC1`, the reporter increase was -5.66%.

For `COc1ccc(-c2csc(Nc3ccc(O)cc3)n2)cc1`, the reporter increase is 78.7% (active).

`O=C(NCC[C@@H]1CC[C@@H](NC(=O)C2CCCC2)[C@H](CO)O1)c1cnccn1`: the reporter increase is -3.83%.

Consider `C/C=C/c1ccc2c(c1)O[C@@H](CN(C)S(C)(=O)=O)[C@@H](C)CN([C@H](C)CO)S2(=O)=O`, for which the reporter increase was -0.163%.

With `O=c1cc(CCl)nc2scc(-c3ccccc3)n12`, the reporter increase is -3.84%.

Take `O=C(C[C@H]1C=C[C@H](NC(=O)C2CCC2)[C@H](CO)O1)NCCCN1CCOCC1`: the reporter increase is 1%.

Regarding `C[C@@H](NC(=O)C[C@@H]1CC[C@@H]2[C@H](COC[C@@H](O)CN2C(=O)Nc2cccc(F)c2)O1)c1ccccc1`, the reporter increase was 11.2%.

Take `CCC(=O)N1C[C@@H](C)[C@H](OC)CN(C)C(=O)c2cc(NC(=O)c3cc(C)on3)ccc2OC[C@@H]1C`: the reporter increase was 6.47%.

In the case of `CCCNC(=O)C[C@H]1CC[C@H]2[C@@H](COC[C@H](O)CN2C(=O)CC)O1`, the reporter increase was 5.31%.

`O=C(Cc1ccncc1)NCC[C@H]1CC[C@H](NC(=O)C2CC2)[C@H](CO)O1`: the reporter increase is -2.52%.

Consider `C[C@H](CO)N1C[C@H](C)[C@H](CN(C)C(=O)NC2CCCCC2)OCCCC[C@H](C)Oc2ccc(NC(=O)Nc3ccc4c(c3)OCO4)cc2C1=O`, for which the reporter increase is 55.8% (active).

As for `COc1ccc(-c2nc3ccccc3c(=O)n2CCc2ccc(O)cc2)cc1`, the reporter increase is 9.53%.

Turning to `CC(C)NC(=O)COCc1cc(-c2ccc3c(c2)OCO3)on1`, the reporter increase was 16.1%.

As for `C[C@H](CO)N1C[C@H](C)[C@H](CN(C)S(C)(=O)=O)Oc2c(NC(=O)Nc3cccc4ccccc34)cccc2C1=O`, the reporter increase was -0.771%.

For the molecule `COc1ccc(/C=C/C(=O)c2c(O)cc(OC)cc2OC)cc1`, the reporter increase was 46.9% (active).

`CC(C)C1CCN(C(=O)C2CCC(=O)N(C3CCCCCC3)C2)CC1` (centres undefined): the reporter increase is 55.6% (active).

Consider `CCOC(=O)c1cc(-c2sc(NC(=O)c3ccccc3)nc2C)n(Cc2ccccc2)n1`, for which the reporter increase is 56% (active).

As for `COCCNC(=O)C[C@H]1CC[C@@H]2[C@@H](COc3ccc(NC(=O)C4CCOCC4)cc3C(=O)N2C)O1`, the reporter increase was 0.774%.

For `COc1cccc(CNC(=O)[C@@H]2[C@@H](CO)[C@@H]3Cn4c(ccc(-c5ccncc5)c4=O)[C@H]2N3C(C)=O)c1`, the reporter increase is 5.45%.

Take `N/C(=N\OC(=O)c1ccc2c(c1)OCO2)c1ccc(Br)cc1`: the reporter increase is 18.6%.

Turning to `CCN1C(=O)/C(=C2\SC(N3CCCCC3)=NC2=O)c2ccccc21`, the reporter increase is 65% (active).

As for `COc1cccc(NC(=O)Nc2ccc(F)cc2)c1`, the reporter increase was 47.9% (active).

As for `Cc1noc(C)c1NC(=O)Nc1ccc2c(c1)C(=O)N([C@@H](C)CO)C[C@H](C)[C@@H](CN(C)Cc1ccncc1)OCCCC[C@@H](C)O2`, the reporter increase was -7.33%.

For the molecule `COc1ccccc1N1CCN(C(=O)Cn2nnc(-c3cccs3)n2)CC1`, the reporter increase is 3.41%.

Take `O=C(Nc1cccc2ccccc12)NC1CC1`: the reporter increase is -6.94%.

In the case of `CCS(=O)(=O)N1[C@H](C#N)[C@H](c2ccc(-c3cccc(F)c3)cc2)[C@@H]1CO`, the reporter increase is 2.95%.

For the molecule `Cc1ccc(C(=O)N2CCCc3ccccc32)c(Cl)c1`, the reporter increase was -0.356%.

Turning to `C[C@H](CO)N1C[C@H](C)[C@@H](CN(C)Cc2cccc3c2OCCCO3)OCc2cn(nn2)CCCC1=O`, the reporter increase is -0.925%.

With `CC(=O)Nc1cccc(OCC(=O)/C=C2\N(C)c3ccccc3C2(C)C)c1`, the reporter increase was -12.2%.

For `O=C(NC(=S)Nc1ncccn1)c1ccccc1Br`, the reporter increase is 44.5% (active).

Turning to `CO[C@H]1CN(C)C(=O)c2ccc(NC(=O)Nc3ccc4c(c3)OCO4)cc2OC[C@H](C)NC[C@H]1C`, the reporter increase was 37%.

Regarding `COc1ccc(C(=O)NC(=S)NNC(=O)CCc2ccccc2)cc1`, the reporter increase was 50.7% (active).

Turning to `COCc1cn(CC[C@H]2CC[C@H](NC(=O)Cc3cccnc3)[C@H](CO)O2)nn1`, the reporter increase was 1.37%.

Consider `COc1ccc(S(=O)(=O)N(C)C[C@H]2Oc3ccc(NC(=O)Nc4c(C)noc4C)cc3C(=O)N([C@@H](C)CO)C[C@@H]2C)cc1`, for which the reporter increase was -2.46%.

Consider `CCS(=O)(=O)n1nc(-c2ccc(OC)cc2)nc1SC`, for which the reporter increase is 55.7% (active).

For the molecule `COc1ccc(S(=O)(=O)N(C)C[C@H]2OCCCC[C@H](C)Oc3ccc(NC(=O)Nc4ccc(F)cc4)cc3C(=O)N([C@@H](C)CO)C[C@H]2C)cc1`, the reporter increase was 0.828%.

Regarding `CO[C@@H]1CN(C)C(=O)c2cc(NC(=O)C3CCC3)ccc2OC[C@H](C)N(Cc2ccccn2)C[C@H]1C`, the reporter increase was 1.86%.

As for `CCCCc1nc2cc(C(=O)NCCc3cnn(C)c3)ccc2o1`, the reporter increase was 31.5%.

Consider `CCOC(=O)c1oc2ccccc2c1NC(=O)c1cccs1`, for which the reporter increase was -0.529%.

With `C[C@H](CO)N1C[C@H](C)[C@H](CN(C)C(=O)Nc2ccc(C(F)(F)F)cc2)Oc2ccc(NC(=O)C3CC3)cc2C1=O`, the reporter increase is -3.98%.

As to `Cc1ccc(-c2cc(=O)c3ccc(F)cc3[nH]2)cc1`, the reporter increase was 47.2% (active).

For the molecule `CCCNC(=O)C[C@@H]1CC[C@H]2[C@H](COc3ccc(NS(=O)(=O)c4ccccc4C)cc3C(=O)N2C)O1`, the reporter increase was 0.502%.

With `C[C@@H]1CN([C@H](C)CO)C(=O)c2cc(-c3ccncc3)cnc2O[C@H]1CN(C)C`, the reporter increase was 2.47%.

Turning to `CO[C@@H]1CN(C)C(=O)c2cc(NC(=O)Nc3ccc(F)cc3)ccc2OC[C@@H](C)NC[C@@H]1C`, the reporter increase was -1.25%.

As for `COc1ccc(S(=O)(=O)Nc2ccc3c(c2)C(=O)N([C@@H](C)CO)C[C@@H](C)[C@H](CN(C)C(=O)Nc2ccc(C(F)(F)F)cc2)OCCCC[C@@H](C)O3)cc1`, the reporter increase is 7.49%.

As for `C[C@H]1CN([C@@H](C)CO)S(=O)(=O)c2ccc(-c3ccncc3)cc2O[C@@H]1CN(C)C(=O)CC1CC1`, the reporter increase is -3.03%.

`O=C(CN1CCCCCC1)Nc1ccc(Br)cc1[N+](=O)[O-]`: the reporter increase is -0.566%.

Regarding `COc1cc(C(O)c2nc(-c3cccc(C(=O)O)c3)cs2)ccc1F` (centres undefined), the reporter increase is 4.68%.

On to `CC(=O)c1cnc(SCC(=O)O)nc1C`, for which the reporter increase is -5.69%.

Regarding `COc1cc2[nH]c(O)c(C=O)c2cc1OC`, the reporter increase is 3.41%.

With `CC(NC(=O)COc1cccnc1[N+](=O)[O-])c1ccc(Cl)cc1Cl` (centres undefined), the reporter increase was 0.51%.

`O=C(CN1CCN(c2ccc(O)cc2)CC1)Nc1ccc(-c2ccccc2)cc1`: the reporter increase is -6.35%.

As to `O=C(Nc1ccc(F)cc1)N[C@H]1C=C[C@@H](CC(=O)N2CCOCC2)O[C@H]1CO`, the reporter increase was -15.4%.

As to `CC(C)NC(=O)Nc1ccc2c(c1)C(=O)N([C@@H](C)CO)C[C@H](C)[C@@H](CN(C)S(C)(=O)=O)O2`, the reporter increase is -2.99%.

On to `C/C=C/c1cnc2c(c1)C(=O)N([C@H](C)CO)C[C@H](C)[C@@H](CN(C)C(=O)c1cccc(F)c1)O2`, for which the reporter increase is 1.29%.

With `Cc1ccc(CC2CC(=O)N(c3ccc4c(c3)OCCO4)C2=O)cc1` (centres undefined), the reporter increase is 11.3%.

On to `COc1ccc(Cc2nnc(NC(=O)Cc3cccs3)s2)cc1`, for which the reporter increase was -12.5%.

For `O=C(C[C@H]1C=C[C@H](NC(=O)Nc2ccc(C(F)(F)F)cc2)[C@@H](CO)O1)NCCN1CCCC1`, the reporter increase is 3.94%.

Regarding `Cc1ccc(N2CCN(/N=C/c3cccs3)CC2)cc1`, the reporter increase was 13.6%.
